We go through 7 compounds from PubChem BioAssay (EPA / NIEHS).

Assay [1] can be described thus: ATG_E_Box_CIS: Attagene CIS-FACTORIAL HepG2 Assay for human Enhancer Box (E-box) (AID 2282936). The following applies: HepG2 E-box cis-reporter transcription, actives raise or lower the signal. In a few lines: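 HepG2 cells transiently transfected with multiplexed cis-element reporter units, dosed 24 h; reporter mRNA quantified by RT-PCR, 6-FAM labelling, HpaI digestion and capillary electrophoresis. E-box (USF1) signal fitted bidirectionally vs DMSO.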

A short description of assay [2]: ATG_M_61_CIS: Attagene CIS-FACTORIAL HepG2 Assay for M61 Transcription Factor (Internal Marker) (AID 2282937). The following applies: HepG2 Attagene CIS-FACTORIAL M61 internal marker reporter; actives raise or lower the signal. The method, boiled down:
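Human liver HepG2, transient MRTU transfection (cis promoter elements), 24 h compound. Total RNA → oligo(dT) RT → PCR → FAM label → HpaI → CE. Internal background marker; bidirectional fitting, DMSO = baseline.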

A short description of assay [3]: ATG_EGR_CIS: Attagene CIS-FACTORIAL HepG2 Assay for human Early Growth Response 1 (EGR1) (AID 2282938). To be noted: HepG2 Attagene CIS-FACTORIAL EGR reporter mRNA; actives raise or lower the signal. The method, boiled down:
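Transient transfection of human HepG2 with multiple cis-regulated reporter units, chemical exposure 24 h, total RNA isolated. Reverse transcription, PCR, fluorescent labelling and capillary electrophoresis quantify reporter transcripts; activity fitted bidirectionally against DMSO.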

A short description of assay [4]: ATG_M_19_CIS: Attagene CIS-FACTORIAL HepG2 Assay for M19 Transcription Factor (Internal Marker) (AID 2282939). The following applies: HepG2 Attagene CIS-FACTORIAL M19 internal marker reporter; actives raise or lower the signal. In a few lines:
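Readout: fluorescent reporter-transcript fragments by capillary electrophoresis after RT-PCR. Human HepG2 liver cells carried transfected MRTU constructs reporting endogenous transcription-factor activity; exposure 24 h. Gain or loss of signal fitted relative to DMSO.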

The nature of assay [5]: ATG_ERE_CIS: Attagene CIS-FACTORIAL HepG2 Assay for Estrogen Response Element (ERE) (AID 2282940). To be noted: HepG2 ERE cis-reporter, Attagene RNA transcript; actives raise or lower the signal. The method, boiled down: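 Readout: reporter mRNA induction by RT-PCR, FAM-labelled primer extension, HpaI digestion and capillary electrophoresis, 24 h after dosing transfected HepG2 cells. Endogenous transcription factors act on cis-element-regulated reporters. Gain or loss fitted against DMSO.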

Assay [6] is described as follows: ATG_Ets_CIS: Attagene CIS-FACTORIAL HepG2 Assay for human Erythroblast Transformation Specific (ETS) (AID 2282941). To be noted: HepG2 ETS cis-reporter transcription, actives raise or lower the signal. In a few lines:
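After transient cis-reporter transfection, HepG2 cells receive test chemical for 24 h. Reporter mRNA levels, measured by RT-PCR and capillary electrophoresis fluorescence, are analysed bidirectionally relative to the DMSO baseline.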

The target of assay [7] is Hepatocyte nuclear factor 3-beta (Homo sapiens) (UniProt Q9Y261). As to the kind of experiment: ATG_FoxA2_CIS: Attagene CIS-FACTORIAL HepG2 Assay for human Forkhead box A2 (FOXA2) (AID 2282942). The following applies: HepG2 cis-reporter transcription factor activity, 24 h; actives raise or lower the signal. The method, boiled down: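 Transient MRTU transfection of HepG2 liver cells; 24 h treatment; total RNA → oligo(dT) RT → PCR → FAM primer extension → HpaI cut → CE. Bidirectional fit vs DMSO.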
Sequence of Hepatocyte nuclear factor 3-beta (Homo sapiens) (Q9Y261 whole entry, looked up): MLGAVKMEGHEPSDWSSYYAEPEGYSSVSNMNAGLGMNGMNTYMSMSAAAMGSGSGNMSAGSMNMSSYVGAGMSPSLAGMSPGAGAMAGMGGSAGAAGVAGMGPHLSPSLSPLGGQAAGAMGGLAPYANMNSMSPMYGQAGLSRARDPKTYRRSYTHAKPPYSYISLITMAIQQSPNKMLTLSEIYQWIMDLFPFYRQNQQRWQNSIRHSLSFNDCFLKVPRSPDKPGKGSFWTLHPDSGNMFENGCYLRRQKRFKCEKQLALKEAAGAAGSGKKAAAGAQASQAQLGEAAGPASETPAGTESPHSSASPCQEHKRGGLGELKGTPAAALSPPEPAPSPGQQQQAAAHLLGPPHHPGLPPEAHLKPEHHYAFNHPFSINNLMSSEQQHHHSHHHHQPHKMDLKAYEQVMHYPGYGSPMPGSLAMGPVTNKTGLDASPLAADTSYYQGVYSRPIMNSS

A short description of assay [8]: ATG_FoxO_CIS: Attagene CIS-FACTORIAL HepG2 Assay for human Forkhead box O (FoxO) (AID 2282943). To be noted: HepG2 Attagene cis-reporter, FoxO element, mRNA; actives raise or lower the signal. The method, boiled down:
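Transfected HepG2 reporter cells exposed to test chemical for 24 h; reporter RNA measured by reverse transcription, PCR and fluorescent capillary electrophoresis; curves fitted for increases and decreases against DMSO.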

Assay [9] in a line: ATG_GATA_CIS: Attagene CIS-FACTORIAL HepG2 Assay for human GATA Binding Protein (AID 2282944). The following applies: HepG2 GATA cis-element reporter, Attagene multiplex mRNA; actives raise or lower the signal. In a few lines: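 Read-out: fluorescent reporter mRNA fragments resolved by capillary electrophoresis after RT-PCR. Human liver HepG2 cells carried transiently transfected cis-regulated reporter constructs; chemicals incubated 24 h; gain or loss of signal fitted relative to DMSO.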

Assay [10] is described as follows: ATG_GLI_CIS: Attagene CIS-FACTORIAL HepG2 Assay for human Zinc Finger Protein GLI1 (AID 2282945). To be noted: HepG2, Attagene cis-factorial reporter mRNA, GLI element; actives raise or lower the signal. The method, boiled down: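 Transiently transfected HepG2 cells report endogenous transcription factor activity via cis-element-driven reporter units. After 24 h compound exposure, reporter mRNA was measured by RT-PCR with capillary electrophoresis; bidirectional fitting against DMSO baseline.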

For assay [11], the target named is Bile acid receptor (Homo sapiens) (UniProt Q96RI1). The assay is described as follows: ATG_IR1_CIS: Attagene CIS-FACTORIAL HepG2 Assay for human Nuclear Receptor Subfamily 1 Group H Member 4 (NR1H4), IR1 submotif (AID 2282946). The following applies: IR1 reporter transcription, actives raise or lower the signal. In a few lines: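 HepG2 cells transiently transfected with multiple cis-promoter-driven reporter units to measure endogenous transcription factor activity; 24 h exposure. Reporter mRNA read by RT-PCR, FAM labelling, HpaI digestion and capillary electrophoresis. Bidirectional fit versus DMSO.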
Sequence of Bile acid receptor (Homo sapiens) (Q96RI1 whole entry, looked up): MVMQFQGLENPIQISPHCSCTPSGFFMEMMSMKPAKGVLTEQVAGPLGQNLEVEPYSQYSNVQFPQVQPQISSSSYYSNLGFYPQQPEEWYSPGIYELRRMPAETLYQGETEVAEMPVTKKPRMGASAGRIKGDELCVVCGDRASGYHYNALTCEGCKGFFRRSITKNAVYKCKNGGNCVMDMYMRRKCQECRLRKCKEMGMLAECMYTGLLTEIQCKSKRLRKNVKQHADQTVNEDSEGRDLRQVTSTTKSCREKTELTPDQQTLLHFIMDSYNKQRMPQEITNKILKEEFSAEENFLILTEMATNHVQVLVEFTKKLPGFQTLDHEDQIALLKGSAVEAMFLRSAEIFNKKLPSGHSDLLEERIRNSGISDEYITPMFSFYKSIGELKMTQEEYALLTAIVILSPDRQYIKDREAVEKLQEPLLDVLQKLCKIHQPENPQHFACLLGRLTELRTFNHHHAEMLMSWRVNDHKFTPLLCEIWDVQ

Assay [12] can be described thus: ATG_GRE_CIS: Attagene CIS-FACTORIAL HepG2 Assay for human Glucocorticoid Response Elements (GRE) (AID 2282947). To be noted: HepG2 GRE cis-reporter, Attagene multiplex mRNA; actives raise or lower the signal. The method, boiled down:
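Transiently transfected HepG2 cells carrying GRE cis-reporter units (endogenous TF activity) dosed 24 h; reporter mRNA quantified by RT-PCR, 6-FAM labelling, HpaI digestion and capillary electrophoresis. Bidirectional fit versus DMSO baseline.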

A short description of assay [13]: ATG_ISRE_CIS: Attagene CIS-FACTORIAL HepG2 Assay for human Interferon Regulatory Factor 1 (IRF1) binding to an Interferon-Stimulated Response Element (ISRE) (AID 2282948). To be noted: HepG2 ISRE cis-reporter (Attagene), mRNA transcription readout; actives raise or lower the signal. In a few lines: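 Quantitation relies on labelled RT-PCR fragments separated by capillary electrophoresis. Human HepG2 cells bearing cis-promoter reporter constructs were treated 24 h; DMSO served as baseline for bidirectional fitting.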

A short description of assay [14]: ATG_M_06_CIS: Attagene CIS-FACTORIAL HepG2 Assay for M06 Transcription Factor (Internal Marker) (AID 2282950). The following applies: HepG2 Attagene CIS-FACTORIAL M06 internal marker reporter; actives raise or lower the signal. The method, boiled down: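 Terse: HepG2, transient MRTU transfection (FuGene 6), 24 h dosing; total RNA, oligo(dT) RT, PCR, FAM label, HpaI cut, capillary electrophoresis; bidirectional fit vs DMSO baseline; background-control endpoint.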

Assay [15] concerns the target Hypoxia-inducible factor 1-alpha (Homo sapiens) (UniProt Q16665). The assay is described as follows: ATG_HIF1a_CIS: Attagene CIS-FACTORIAL HepG2 Assay for human Hypoxia Inducible Factor 1 (HIF1A) (AID 2282951). To be noted: HepG2 Attagene cis-factorial HIF1a reporter transcription; actives raise or lower the signal. The method, boiled down: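 Transient MRTU transfection of human HepG2 liver cells, 24 h compound treatment, then total RNA isolation, oligo(dT) reverse transcription, PCR amplification, fluorescent labelling and capillary electrophoresis of reporter fragments. Gain or loss relative to DMSO.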

Assay [16] addresses Hepatocyte nuclear factor 6 (Homo sapiens) (UniProt Q9UBC0). As to the kind of experiment: ATG_HNF6_CIS: Attagene CIS-FACTORIAL HepG2 Assay for human Hepatocyte Nuclear Factor 6 (HNF6) (AID 2282952). To be noted: HepG2 Attagene cis-factorial HNF6 reporter transcription; actives raise or lower the signal. In a few lines:
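HepG2, transient MRTU transfection (cis promoters); 24 h chemical exposure; total RNA → oligo(dT) RT → PCR → 6-FAM labelling → HpaI cut → CE; bidirectional fit vs DMSO.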

Assay [17] addresses Heat shock factor protein 1 (Homo sapiens) (UniProt Q00613). As to the kind of experiment: ATG_HSE_CIS: Attagene CIS-FACTORIAL HepG2 Assay for human Heat Shock Transcription Factor 1 (HSE) (AID 2282953). To be noted: HepG2 HSE cis-reporter, Attagene RNA transcription; actives raise or lower the signal. The method, boiled down: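 Read-out: fluorescence of reporter-specific RT-PCR fragments separated by capillary electrophoresis. HepG2 carrying transfected cis-element reporter units; 24 h dosing; activity fitted in both directions relative to DMSO baseline.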

Assay [18] in a line: ATG_MRE_CIS: Attagene CIS-FACTORIAL HepG2 Assay for human Metal Responsive Element (MRE) (AID 2282954). To be noted: HepG2 MRE cis-reporter transcription, Attagene multiplex; actives raise or lower the signal. The method, boiled down: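 HepG2 cells transiently transfected with cis-element-driven reporter units; mRNA measured 24 h after dosing. Reporter transcripts quantified by RT-PCR, FAM labelling, HpaI digestion and capillary electrophoresis; bidirectional fit versus DMSO.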

Assay [19] is described as follows: ATG_PBREM_CIS: Attagene CIS-FACTORIAL HepG2 Assay for human Phenobarbital-responsive Enhancer Module (PBREM) (AID 2282955). To be noted: HepG2 PBREM cis-reporter, Attagene multiplexed transcription; actives raise or lower the signal. In a few lines: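 Endogenous transcription factors in human liver HepG2 cells drive a PBREM cis-element reporter, whose transcript level after 24 h treatment is quantified by RT-PCR with capillary electrophoresis; activity fitted in both directions against DMSO.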

Assay [20] in a line: ATG_M_32_CIS: Attagene CIS-FACTORIAL HepG2 Assay for M32 Transcription Factor (Internal Marker) (AID 2282949).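 Also: background control marker of the multiplexed CIS panel rather than a real target.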 To be noted: HepG2 Attagene cis-factorial M32 reporter, mRNA; actives raise or lower the signal. In a few lines: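 Fluorescent capillary electrophoresis peaks of HpaI-digested, FAM-labelled RT-PCR reporter products give the signal. Source: transiently transfected human liver HepG2 cells, 24 h after chemical dosing; bidirectional fitting against DMSO.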

Structures are written as SMILES. Activity calls are given as the source filed them. The calls were made as follows: active = hit-call score of the fitted dose curve at least 0.9, where 1 is the maximum; inactive = score below 0.9.

Sequence of Heat shock factor protein 1 (Homo sapiens) (Q00613 whole entry, looked up, the tested form may be a part): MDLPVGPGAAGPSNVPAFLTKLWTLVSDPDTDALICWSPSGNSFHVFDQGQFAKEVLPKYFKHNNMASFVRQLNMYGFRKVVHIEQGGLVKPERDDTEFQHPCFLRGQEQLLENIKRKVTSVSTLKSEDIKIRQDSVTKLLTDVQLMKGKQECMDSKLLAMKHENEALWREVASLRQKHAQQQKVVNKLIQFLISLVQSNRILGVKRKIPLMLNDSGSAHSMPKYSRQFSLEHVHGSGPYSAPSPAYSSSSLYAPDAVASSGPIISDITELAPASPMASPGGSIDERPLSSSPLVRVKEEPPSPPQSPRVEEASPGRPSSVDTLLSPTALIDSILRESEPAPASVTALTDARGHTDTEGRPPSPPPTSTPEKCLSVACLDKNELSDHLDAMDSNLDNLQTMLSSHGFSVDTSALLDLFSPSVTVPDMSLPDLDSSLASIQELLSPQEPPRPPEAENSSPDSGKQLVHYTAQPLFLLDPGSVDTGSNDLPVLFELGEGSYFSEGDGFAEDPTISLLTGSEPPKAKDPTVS
Sequence of Hepatocyte nuclear factor 6 (Homo sapiens) (Q9UBC0 whole entry, looked up): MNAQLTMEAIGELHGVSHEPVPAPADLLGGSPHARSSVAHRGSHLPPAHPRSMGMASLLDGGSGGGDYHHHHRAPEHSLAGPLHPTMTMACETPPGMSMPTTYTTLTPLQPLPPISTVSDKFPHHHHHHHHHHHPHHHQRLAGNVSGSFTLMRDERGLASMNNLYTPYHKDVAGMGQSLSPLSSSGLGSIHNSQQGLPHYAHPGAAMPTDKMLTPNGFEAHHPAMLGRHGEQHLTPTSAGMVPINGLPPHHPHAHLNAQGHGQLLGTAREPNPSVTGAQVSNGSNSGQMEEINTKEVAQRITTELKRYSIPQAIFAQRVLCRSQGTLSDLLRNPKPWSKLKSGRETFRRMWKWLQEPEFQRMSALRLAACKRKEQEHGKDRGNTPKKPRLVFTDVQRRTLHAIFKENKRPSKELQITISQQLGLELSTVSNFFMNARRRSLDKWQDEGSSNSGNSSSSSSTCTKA
Sequence of Hypoxia-inducible factor 1-alpha (Homo sapiens) (Q16665 whole entry, looked up, the tested form may be a part): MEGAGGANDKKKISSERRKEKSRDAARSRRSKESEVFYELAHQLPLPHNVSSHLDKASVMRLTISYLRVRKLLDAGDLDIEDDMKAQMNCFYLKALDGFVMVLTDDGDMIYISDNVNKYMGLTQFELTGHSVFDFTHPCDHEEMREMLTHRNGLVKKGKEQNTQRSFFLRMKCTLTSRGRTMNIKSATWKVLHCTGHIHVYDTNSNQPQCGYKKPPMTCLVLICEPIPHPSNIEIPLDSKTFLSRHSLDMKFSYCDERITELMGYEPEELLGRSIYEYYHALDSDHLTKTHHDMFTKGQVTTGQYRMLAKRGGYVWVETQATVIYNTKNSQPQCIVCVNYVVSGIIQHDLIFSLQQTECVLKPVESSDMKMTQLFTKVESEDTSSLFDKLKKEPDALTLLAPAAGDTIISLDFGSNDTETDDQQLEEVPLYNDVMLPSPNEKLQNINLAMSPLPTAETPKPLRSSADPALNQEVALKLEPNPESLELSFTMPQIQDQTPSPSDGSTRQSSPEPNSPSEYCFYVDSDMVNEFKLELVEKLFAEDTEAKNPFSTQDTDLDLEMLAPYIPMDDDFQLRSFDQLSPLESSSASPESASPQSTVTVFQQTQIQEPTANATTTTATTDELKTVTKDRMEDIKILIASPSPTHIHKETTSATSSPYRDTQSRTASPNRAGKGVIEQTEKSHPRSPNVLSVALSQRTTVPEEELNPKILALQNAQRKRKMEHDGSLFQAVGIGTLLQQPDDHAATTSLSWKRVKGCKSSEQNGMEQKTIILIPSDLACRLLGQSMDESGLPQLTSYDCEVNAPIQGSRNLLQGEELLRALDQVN

Turning to `COc1cccc(-c2ccc(/C=C\CN3CCCCCC3)cc2Cl)c1`, the outcome in [1], in assay [2], in [3], in [4], in assay [5] and in [6] was inactive. Also, the outcome in [7], in [8], in assay [9], in assay [10], in [11] and in assay [12] was inactive. Also, the outcome in assay [13], in assay [14], in assay [15], in assay [16], in assay [17] and in assay [18] was inactive. The result in assay [19] was inactive.
On to `CN(C)c1ccc(Cc2ccc(N(C)C)cc2)cc1`, for which the AC50 in assay [1] was 31.1 µM (active); in assay [3], 25.6 µM (active); in assay [18], 50.3 µM (active). Moreover, the result in assay [2], in assay [4], in assay [6], in [7], in assay [8] and in assay [9] was inactive. For the same compound, the call in assay [10], in [11], in assay [12], in assay [13], in assay [14] and in assay [15] was inactive. The outcome in assay [16] and in assay [17] was inactive.
Regarding `CC(O)CN(CCN(CC(C)O)CC(C)O)CC(C)O` (stereo not drawn), the outcome in [1], in assay [2], in assay [3], in assay [4], in assay [6] and in [7] was inactive. For the same compound, the outcome in assay [8], in assay [9], in assay [10], in assay [11], in assay [12] and in [13] was inactive. Moreover, the outcome in [20], in assay [14], in [16], in assay [17], in [18] and in assay [19] was inactive.
With `Cc1ccc(O)cc1`, the result in [1], in [2], in [3], in assay [4], in [6] and in assay [7] was inactive. Further, the result in assay [8], in assay [9], in [10], in [11], in assay [12] and in [13] was inactive. Also, the compound was classed as inactive in assay [14], in assay [16], in assay [17], in [18] and in assay [19].
As to `CC(C)CCO`, the result in assay [1], in [2], in assay [3], in assay [4], in assay [5] and in assay [6] was inactive. The compound was called inactive in assay [7], in [8], in assay [9], in assay [10], in assay [13] and in [14]. Also, the compound was classed as inactive in assay [15], in [16], in assay [17] and in [18].
With `Cc1ccc(S(=O)(=O)O)cc1C`, the result in assay [1], in assay [2], in assay [3], in assay [4], in assay [5] and in [6] was inactive. In addition, the compound was called inactive in [7], in [8], in assay [9], in [10], in assay [12] and in [13]. Moreover, the compound was classed as inactive in assay [14], in assay [15], in assay [16], in assay [17], in assay [18] and in assay [19].
As to `O=C(O)c1cccc(Oc2ccccc2)c1`, the outcome in assay [1], in assay [2], in [3], in assay [4], in assay [5] and in assay [6] was inactive. Also, the result in assay [7], in assay [8], in [9], in assay [10], in assay [12] and in assay [13] was inactive. The compound was called inactive in assay [14], in assay [15], in assay [16], in [17], in assay [18] and in assay [19].

In general, AC50 refers to the midpoint of the concentration-response curve, whichever way the signal moves.
